Results reported in PubChem BioAssay.
Where “and” joins values, the source holds several entries; their conditions need not be identical. Equal values may be shown once. Where a structure was tested more than once in an assay, its records may differ in their call. Calls of active or inactive are those of the source. Unless noted, how the calls were made is not given here.

What was measured:
[1] = compound effects on lung adenocarcinoma cell viability – A549, calcein-AM fluorescence, 48 h, basal, profiling panel (AID 1162); settings: higher = more signal; further: test concentration not given here
[2] = compound effects on differentiated 3T3-L1 adipocyte viability – cell-based, 3T3-L1 adipocytes, calcein-AM fluorescence, 48 h, basal, profiling panel (AID 1163); settings: 3T3-L1 adipocytes viability, higher = more signal; further: test concentration not given here
[3] = compound effects on hepatocellular carcinoma cell viability – HepG2, calcein-AM fluorescence, 48 h, basal, profiling panel (AID 1164); settings: higher = more signal; further: test concentration not given here
[4] = compound effects on multiple myeloma cell viability – MM1S, calcein-AM fluorescence, 48 h, basal, profiling panel (AID 1165); settings: higher = more signal;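 further: viability of MM1S multiple myeloma cells under basal unstimulated conditions; test concentration not given here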
[5] = calcein-AM signal in unstimulated myeloma cells – cell-based, calcein-AM fluorescence, 48 h, PK04 Diversity Set, profiling panel (AID 1166); settings: RPMI8226 myeloma viability, higher = more signal;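 further: cells grown under basal conditions without added stimulus; test concentration not given here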
[6] = JC-1 mitochondrial signal, unstimulated HepG2 cells – cell-based, JC-1 fluorescence, 24 h, 100 nL compound, profiling panel (AID 1167); settings: HepG2 mitochondrial potential, higher = more signal; further: test concentration not given here
[7] = JC-1 mitochondrial signal, unstimulated adipocytes – cell-based, JC-1 fluorescence, 3T3-L1 adipocytes, 24 h, 100 nL compound, profiling panel (AID 1168); settings: JC-1 mitochondrial fluorescence, higher = more signal, called active from +8 up or from −8 down; further: test concentration not given here
[8] = JC-1 mitochondrial signal, unstimulated myeloma cells – cell-based, JC-1 fluorescence, RPMI8226, 24 h, 100 nL compound, profiling panel (AID 1169); settings: JC-1 mitochondrial potential fluorescence, higher = more signal; further: test concentration not given here
[9] = JC-1 mitochondrial signal, unstimulated MM1S myeloma – cell-based, JC-1 fluorescence, 24 h, 100 nL compound, profiling panel (AID 1170); settings: MM1S mitochondrial potential, higher = more signal; further: test concentration not given here
[10] = resazurin metabolic signal in A549 cells – cell-based, resazurin fluorescence, 24 h, PK04 Diversity Set, profiling panel (AID 1171); settings: A549 viability, higher = more signal, called active from +8 up or from −8 down; further: test concentration not given here
[11] = resazurin metabolic signal in HepG2 cells – cell-based, resazurin fluorescence, 24 h, PK04 Diversity Set, profiling panel (AID 1172); settings: HepG2 viability, higher = more signal; further: test concentration not given here
[12] = budding yeast growth changes without added modifier – OD600, strain BY4716, 24 h, basal condition, primary screen (AID 1173); settings: S. cerevisiae BY4716 growth, OD600, 24 h; higher = more signal, called active from +8 up or from −8 down
[13] = viability profiling in MM1S myeloma cells – cell-based, resazurin fluorescence, basal, 24 h, PK04 Diversity Set, profiling panel (AID 1174); settings: higher = more signal, called active from +8 up or from −8 down; further: test concentration not given here
[14] = molecular target: Dihydroorotate dehydrogenase (quinone), mitochondrial (Plasmodium falciparum (isolate 3D7)) (UniProt Q08210); assay: inhibition of P. falciparum DHODH – biochemical, C-terminal His tag, absorbance 600 nm, primary screen (AID 1175); settings: PfDHODH enzyme, DCIP absorbance 600 nm; higher = more signal, called active from +8 up or from −8 down;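 further: recombinant parasite enzyme with a five histidine tag at its C terminus; test concentration not given here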
[15] = inhibition of PAO1 biofilm formation – strain PAO1, LB-PBS medium, absorbance 600 nm, primary screen (AID 1176); further: test concentration not given here; settings: P. aeruginosa PAO1 growth/biofilm, A600, 12 h; higher = more signal
[16] = growth modulation of vineyard yeast isolate – strain RM11-1a, OD600, basal, 24 h, primary screen (AID 1177);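 further: cultures grown under basal conditions with no added stressor; test concentration not given here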; settings: S. cerevisiae RM11-1a growth, OD600, 24 h; higher = more signal, called active from +8 up or from −8 down
[17] = growth of efflux-deficient E. coli DRC39 – strain DRC39, OD650, 24 h, E. coli filamentation inducers, primary screen (AID 1178);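 further: growth measured as culture turbidity by optical density at 650 nm; test concentration not given here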; settings: E. coli DRC39 acrAB, higher = more signal, called active from +8 up or from −8 down
[18] = growth of efflux-deficient E. coli DRC39 – strain DRC39, OD650, 48 h, E. coli filamentation inducers, primary screen (AID 1179);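 further: screen aims at cell division blockers that make cells filament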; settings: E. coli DRC39 delta-acrAB growth, higher = more signal, called active from +8 up or from −8 down
[19] = viability profiling in RPMI8226 myeloma cells – cell-based, resazurin fluorescence, basal, 24 h, PK04 Diversity Set, profiling panel (AID 1180); settings: higher = more signal;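 further: RPMI8826 multiple myeloma cell line at 5000 cells per well; test concentration not given here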
[20] = molecular target: E3 ubiquitin-protein ligase XIAP (Homo sapiens) (UniProt P98170); assay: small molecules binding XIAP protein – biophysical, small-molecule microarray, fluorescence 635 nm, primary screen (AID 1181); settings: higher = more signal;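 further: score merges 667 nm emission and signal to noise over triplicate slides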
E3 ubiquitin-protein ligase XIAP (Homo sapiens), sequence (P98170 whole entry, looked up): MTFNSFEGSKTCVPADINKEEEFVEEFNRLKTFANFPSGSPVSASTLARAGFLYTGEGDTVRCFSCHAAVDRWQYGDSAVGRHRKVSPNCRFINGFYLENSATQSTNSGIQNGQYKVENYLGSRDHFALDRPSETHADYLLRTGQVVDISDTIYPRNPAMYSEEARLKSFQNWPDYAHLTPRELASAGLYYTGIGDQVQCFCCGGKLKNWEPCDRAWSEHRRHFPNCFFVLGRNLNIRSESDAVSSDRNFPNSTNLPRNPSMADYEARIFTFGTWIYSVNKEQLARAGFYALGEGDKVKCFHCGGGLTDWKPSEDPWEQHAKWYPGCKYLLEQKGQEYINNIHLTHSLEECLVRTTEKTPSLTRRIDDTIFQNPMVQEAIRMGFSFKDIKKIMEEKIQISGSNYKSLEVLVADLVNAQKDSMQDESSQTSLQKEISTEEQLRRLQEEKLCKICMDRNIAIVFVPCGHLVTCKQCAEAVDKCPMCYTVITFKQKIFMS

Dihydroorotate dehydrogenase (quinone), mitochondrial (Plasmodium falciparum (isolate 3D7)), sequence (Q08210 whole entry, looked up): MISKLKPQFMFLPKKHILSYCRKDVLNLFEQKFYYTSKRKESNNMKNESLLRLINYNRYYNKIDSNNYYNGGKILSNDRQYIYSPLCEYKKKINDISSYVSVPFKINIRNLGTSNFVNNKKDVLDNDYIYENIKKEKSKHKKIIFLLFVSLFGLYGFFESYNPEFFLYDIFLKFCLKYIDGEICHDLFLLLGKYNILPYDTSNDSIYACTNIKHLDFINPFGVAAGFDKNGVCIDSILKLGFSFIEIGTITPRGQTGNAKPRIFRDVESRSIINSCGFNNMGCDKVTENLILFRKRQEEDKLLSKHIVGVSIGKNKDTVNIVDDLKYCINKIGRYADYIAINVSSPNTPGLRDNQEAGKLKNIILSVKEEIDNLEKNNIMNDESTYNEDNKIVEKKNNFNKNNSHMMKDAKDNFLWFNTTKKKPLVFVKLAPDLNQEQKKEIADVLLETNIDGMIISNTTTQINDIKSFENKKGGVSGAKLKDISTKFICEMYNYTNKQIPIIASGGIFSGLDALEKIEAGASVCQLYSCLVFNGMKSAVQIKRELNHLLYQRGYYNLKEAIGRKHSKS

COC(=O)[C@@]1(Cc2ccccc2)[C@H]2c3cc(C(=O)N(C)C)n(Cc4ccc(C)c(F)c4F)c3C[C@H]2CN1C(=O)c1ccccc1
z-score [1]: -3.17 and -1.66 | z-score [2]: 0.42 and 0.702 | z-score [3]: -2.78 and -1.77 | z-score [4]: -3.27 and -3.16 | z-score [5]: -4.73 and -4.71 | z-score [6]: -2.92 and -1 | z-score [7]: -1.35 (inactive) and -1.29 (inactive) | z-score [8]: -0.926 and -0.872 | z-score [9]: -3 and -1.7 | z-score [10]: -3.06 (inactive) and -1.94 (inactive) | z-score [11]: -2.95 and -1.72 | z-score [12]: -0.265 (inactive) and 0.53 (inactive) | z-score [13]: -9.12 (active) and -3.68 (inactive) | composite z-score [14]: -3.37 (inactive) and -0.0662 (inactive) | z-score [15]: 3.02 (inactive) and 2.16 (inactive) | z-score [16]: 0.526 (inactive) and 0.401 (inactive) | z-score [17]: -0.347 (inactive) and -1.25 (inactive) | z-score [18]: -0.834 (inactive) and -0.836 (inactive) | z-score [19]: -6.06 and -3.79 | composite z-score [20]: 0.188 and 0.122

COC(=O)CC=C[C@@H](C)[C@@H](CO)NS(=O)(=O)c1ccc(C)cc1
z-score [1]: -0.188 and 0.816 | z-score [2]: -0.466 and -0.0209 | z-score [3]: -0.252 and 0.461 | z-score [4]: -0.243 and 0.811 | z-score [5]: -0.101 and 0.667 | z-score [6]: -0.328 and 0.817 | z-score [7]: -0.0819 (inactive) and -0.161 (inactive) | z-score [8]: -0.827 and 0.601 | z-score [9]: -0.0943 and -0.285 | z-score [10]: 0.827 (inactive) and -0.832 (inactive) | z-score [11]: 0.553 and -0.369 | z-score [12]: 0.909 (inactive) and -1.39 (inactive) | z-score [13]: 0.0323 (inactive) and -0.548 (inactive) | composite z-score [14]: 0.581 (inactive) and -0.0189 (inactive) | z-score [15]: 0.013 (inactive) and 0.204 (inactive) | z-score [16]: -0.214 (inactive) and -0.162 (inactive) | z-score [17]: -0.0056 (inactive) and 0.413 (inactive) | z-score [18]: -0.214 (inactive) and 0.297 (inactive) | z-score [19]: 0.519 and -0.314 | composite z-score [20]: -0.275 and 0.0656

Cc1ccc(S(=O)(=O)OC[C@@H]2CN3[C@@H](CC[C@@H](C)[C@@H]3c3ccc(Br)cc3)C(=O)O2)cc1
z-score [1]: -0.251 and 0.0448 | z-score [2]: 0.0273 and 0.503 | z-score [3]: 0.462 and 0.028 | z-score [4]: -0.644 and 0.185 | z-score [5]: -0.341 and -0.294 | z-score [6]: -0.735 and 0.438 | z-score [7]: -0.303 (inactive) and 0.303 (inactive) | z-score [8]: -0.883 and -0.68 | z-score [9]: 0.925 and 0.523 | z-score [10]: -0.474 (inactive) and 0.371 (inactive) | z-score [11]: -0.928 and 0.711 | z-score [12]: 0.212 (inactive) and 0.117 (inactive) | z-score [13]: 0.0032 (inactive) and 0.781 (inactive) | composite z-score [14]: -0.559 (inactive) and 0.188 (inactive) | z-score [15]: 0.487 (inactive) and -0.139 (inactive) | z-score [16]: -0.0273 (inactive) and 0.72 (inactive) | z-score [17]: 0.393 (inactive) and -1.04 (inactive) | z-score [18]: 0.521 (inactive) and -0.956 (inactive) | z-score [19]: -0.109 and 0.607 | composite z-score [20]: 1.69 and -0.0599

C=CC[C@@H](O)c1ccc(O)c(F)c1
z-score [1]: -0.562 and 0.575 | z-score [2]: 0.207 and 0.747 | z-score [3]: -0.804 and -0.172 | z-score [4]: -1.11 and 1.1 | z-score [5]: -0.508 and -1.15 | z-score [6]: -1.48 and -0.00596 | z-score [7]: -1.3 (inactive) and 1.47 (inactive) | z-score [8]: 0.345 and 0.642 | z-score [9]: -0.347 and 1.29 | z-score [10]: -0.694 (inactive) and 0.0466 (inactive) | z-score [11]: -0.0101 and 0.942 | z-score [12]: -0.898 (inactive) and -2.97 (inactive) | z-score [13]: -0.87 (inactive) and 1.56 (inactive) | composite z-score [14]: 0.672 (inactive) and -0.585 (inactive) | z-score [15]: 0.671 (inactive) | z-score [16]: 0.912 (inactive) and -1.83 (inactive) | z-score [17]: -0.046 (inactive) and 1.79 (inactive) | z-score [18]: -0.248 (inactive) and 1.06 (inactive) | z-score [19]: -0.511 and 0.864 | composite z-score [20]: -0.0884 and -0.042

C=C(C)C(=O)OC[C@@H]1CN2[C@@H](CC[C@@H](C)[C@@H]2c2ccc(Br)cc2)C(=O)O1
z-score [1]: 0.254 | z-score [2]: -0.2 | z-score [3]: 1.08 | z-score [4]: 0.419 | z-score [5]: 0.427 | z-score [6]: 0.642 | z-score [7]: 0.945 (inactive) | z-score [8]: -0.28 | z-score [9]: -0.631 | z-score [10]: 0.173 (inactive) | z-score [11]: 0.726 | z-score [12]: -3.12 (inactive) | z-score [13]: 0.155 (inactive) | composite z-score [14]: 0.187 (inactive) | z-score [15]: 0.936 (inactive) | z-score [16]: 0.361 (inactive) | z-score [17]: 0.513 (inactive) | z-score [18]: 0.682 (inactive) | z-score [19]: 0.173 | composite z-score [20]: -0.0326

C=CCN(CCCCC)C(=O)C1N(CCCCCCO)C(=O)C2C(C(=O)O)C3C=CC21O3 (stereo not given)
z-score [1]: -0.681 and -0.373 | z-score [2]: -0.573 and -0.412 | z-score [3]: 0.122 and 0.657 | z-score [4]: 1.6 and 0.379 | z-score [5]: 0.0447 and -0.164 | z-score [6]: -0.649 and -0.526 | z-score [7]: -0.2 (inactive) and 0.409 (inactive) | z-score [8]: 0.15 and 0.0486 | z-score [9]: 0.702 and -0.254 | z-score [10]: -0.66 (inactive) and -0.379 (inactive) | z-score [11]: -0.382 and -0.569 | z-score [12]: -0.0594 (inactive) and -0.411 (inactive) | z-score [13]: -0.847 (inactive) and -0.718 (inactive) | composite z-score [14]: 0.0615 (inactive) and -0.082 (inactive) | z-score [15]: 0.0809 (inactive) and -0.966 (inactive) | z-score [16]: -0.42 (inactive) and -0.52 (inactive) | z-score [17]: 0.554 (inactive) and -0.272 (inactive) | z-score [18]: 0.44 (inactive) and -0.188 (inactive) | z-score [19]: -0.772 and -0.735 | composite z-score [20]: -0.152 and 0.0785

CC(CO)N1C(=O)[C@@H]2C3C(=O)OCCC=C[C@H]3OC23C=CCN(Cc2ccccc2)C(=O)[C@@H]13 (stereo not given in full)
z-score [1]: 0.606 and 0.0694 | z-score [2]: 0.888 and 0.458 | z-score [3]: 0.237 and 0.113 | z-score [4]: 0.34 and 0.311 | z-score [5]: -0.306 and -0.454 | z-score [6]: 0.567 and 0.15 | z-score [7]: 0.932 (inactive) and 0.902 (inactive) | z-score [8]: -0.914 and 0.0338 | z-score [9]: 0.789 and 0.282 | z-score [10]: 0.305 (inactive) and 0.147 (inactive) | z-score [11]: 0.278 and -0.0236 | z-score [12]: 1.35 (inactive) and -1.28 (inactive) | z-score [13]: 0.533 (inactive) and 0.868 (inactive) | composite z-score [14]: 0.113 (inactive) and -2.83 (inactive) | z-score [15]: -1.35 (inactive) and -0.0684 (inactive) | z-score [16]: 1.57 (inactive) and -0.214 (inactive) | z-score [17]: 0.748 (inactive) and 0.632 (inactive) | z-score [18]: 0.453 (inactive) and 0.309 (inactive) | z-score [19]: 0.252 and 0.693 | composite z-score [20]: -0.196 and 0.194
